# Assay results: PubChem BioAssay AID651909 (Vanderbilt Specialized Chemistry Center, 2012)
# Activity calls are given as the source filed them. No rule for the calls is given here.
# Molecular target: Histone deacetylase 9 (Homo sapiens) (UniProt Q9UKV0)
# Assay: inhibitors of recombinant human HDAC9 – biochemical, selectivity assay for E-cadherin restoration project, profiling panel (AID 651909)
# Conditions: recombinant HDAC9, fluorogenic class IIa substrate; series mostly up to 10 µM
# Sequence of Histone deacetylase 9 (Homo sapiens) (Q9UKV0 whole entry, looked up): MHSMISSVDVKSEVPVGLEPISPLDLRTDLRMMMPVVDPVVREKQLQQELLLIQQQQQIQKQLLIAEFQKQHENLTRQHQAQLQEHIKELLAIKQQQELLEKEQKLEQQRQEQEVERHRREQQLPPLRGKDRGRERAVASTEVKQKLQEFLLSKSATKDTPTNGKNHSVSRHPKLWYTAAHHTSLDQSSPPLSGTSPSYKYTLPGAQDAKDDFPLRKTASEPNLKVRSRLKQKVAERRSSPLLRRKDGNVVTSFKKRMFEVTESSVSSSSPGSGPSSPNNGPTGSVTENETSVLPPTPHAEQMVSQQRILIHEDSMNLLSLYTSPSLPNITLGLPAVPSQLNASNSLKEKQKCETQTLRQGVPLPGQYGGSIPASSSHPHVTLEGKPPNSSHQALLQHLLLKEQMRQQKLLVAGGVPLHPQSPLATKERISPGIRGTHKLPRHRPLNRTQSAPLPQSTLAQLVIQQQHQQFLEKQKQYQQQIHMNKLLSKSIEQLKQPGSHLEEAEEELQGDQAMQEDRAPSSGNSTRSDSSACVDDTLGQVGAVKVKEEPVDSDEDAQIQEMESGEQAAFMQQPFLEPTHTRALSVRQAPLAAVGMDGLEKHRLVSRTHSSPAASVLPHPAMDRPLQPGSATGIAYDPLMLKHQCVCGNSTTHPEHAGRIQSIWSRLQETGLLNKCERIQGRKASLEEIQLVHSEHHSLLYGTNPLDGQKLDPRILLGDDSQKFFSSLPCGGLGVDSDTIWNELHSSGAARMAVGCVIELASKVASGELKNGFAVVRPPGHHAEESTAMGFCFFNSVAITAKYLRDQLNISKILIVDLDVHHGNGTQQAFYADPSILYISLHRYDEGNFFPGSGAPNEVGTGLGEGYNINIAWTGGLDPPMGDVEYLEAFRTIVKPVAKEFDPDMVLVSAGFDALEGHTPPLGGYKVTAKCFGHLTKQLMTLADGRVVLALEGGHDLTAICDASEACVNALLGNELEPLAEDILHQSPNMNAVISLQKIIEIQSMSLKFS
smiles,measurement,value
O=C(NCCCNC(=O)c1ccc[nH]c1=O)c1cc(-c2ccccc2)on1,outcome,inactive
